Assay outcomes deposited in PubChem BioAssay by National Center for Advancing Translational Sciences (NCATS).
D1 agonist = human D1 receptor agonism; P21728; HEK293 T-REx D1 cells, calcium flux, agonist mode; activation, % at 2 µM; 360,000 tested, 1% active
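Agonism was scored from calcium flux recorded over 180 s (1 read/s) after pintool compound addition, following a 10-cycle baseline. Cells were inducible force-coupled HEK293 TREx D1, plated overnight at 30 C and loaded with no-wash calcium dye.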
TRHR PAM = TRH receptor (human) allosteric enhancement. P34981. TRHR cells, fluo-8 calcium fluorescence, EC20 TRH enhancement. enhancement, % at 2 µM. 360,000 tested, 0.66% active. AID 493056; in the data active = enhancement above about 30%
Target sequence (P34981 whole entry, looked up): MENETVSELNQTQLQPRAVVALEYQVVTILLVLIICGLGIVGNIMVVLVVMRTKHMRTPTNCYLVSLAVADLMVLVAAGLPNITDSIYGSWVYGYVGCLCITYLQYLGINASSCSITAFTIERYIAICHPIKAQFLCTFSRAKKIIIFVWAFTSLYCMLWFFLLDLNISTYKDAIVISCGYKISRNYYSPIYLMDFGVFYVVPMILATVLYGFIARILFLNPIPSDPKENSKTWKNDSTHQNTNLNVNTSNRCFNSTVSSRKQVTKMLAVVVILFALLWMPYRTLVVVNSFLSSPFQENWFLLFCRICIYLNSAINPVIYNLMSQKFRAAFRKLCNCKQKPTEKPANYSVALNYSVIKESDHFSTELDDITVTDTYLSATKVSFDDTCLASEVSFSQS
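TRHR-expressing cells loaded with fluo-8 calcium dye were read kinetically (ex 480/em 530) during compound addition, then stimulated with an EC20 of TRH (10 nM final). Enhancement of the Gq-mediated intracellular calcium response was scored.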
Glioma ERSR ind = induces the endoplasmic reticulum stress response in human glioma cells. Potency, µM, usual class: activators. 420,000 tested, 0.02% active. U87-MG GRP78 promoter luciferase reporter, 16 h; active = well fitted activation curve with a large enough effect; also: series mostly up to about 76 µM; nearly all actives have a fitted effect of over 35% in size
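ERSR induction read as luciferase luminescence (Bright-Glo, 10 min at room temperature) in stably transfected human U87-MG glioma cells exposed to compounds for 16 h, using GRP78 as sensor.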
D1 PAM = enhances dopamine response at the human D1 receptor | HEK293 TREx D1 cells, calcium flux, dopamine EC20 potentiation | potentiation, % at 10 µM | 360,000 tested, 0.036% active | P21728 | AID 504651; in the data active = potentiation above about 30%
D1 antagonist = blocks dopamine activation of the human D1 receptor. P21728. HEK293 TREx D1 cells, calcium flux, dopamine EC80; stronger effect = lower value. activity change, negative = inhibition, % at 10 µM. 360,000 tested, 3.2% active. AID 504652; in the data active = activity change below about -30%
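Inducible Hek293 Trex D1 cells (tetracycline, overnight, 30 C). Calcium dye 30–90 min RT. Antagonist mode: EC80 dopamine added after 180 s compound read.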
TRHR ag = activates the human TRH receptor; TRHR cells, calcium flux fluo-8, FDSS agonist mode; activation, % at 2 µM; 360,000 tested, 0.18% active; AID 493084
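In this calcium-flux screen, cells bearing human TRHR are dye-loaded with fluo-8, baselined for 10 cycles, then exposed to library compounds; positive kinetic calcium responses during the agonist phase mark hits, with TRH as control.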
Each line names hits and unclear results; the compound was inactive in the other large screens; ! = not active in a repeat. In the library only some 4% were active in any assay of this set; here they are far more common. Rule as the data show it, unless noted: active = activation above about 30%; inactive = the rest.

O=C(NNC(=O)c1cc(-c2cccc(Br)c2)nc2ccccc12)c1csc(N2CCOCC2)n1	D1 antagonist -84.0
O=C(CCN1C(=O)c2ccccc2C1=O)N1CCOCC1	none
CC(C)Cn1cnc2c1c(=O)[nH]c(=O)n2Cc1ccccc1	D1 antagonist -47
COc1ccccc1CN1C[C@@H]2C[C@@H](c3ccc(C)cc3)N3CCC[C@@]23C1=O	none
CCOc1ccc(-c2c(C(=O)N/N=C(\C)c3cccs3)nnn2-c2nonc2N)cc1	D1 agonist 44
O=C(NNC(=O)c1cc(Br)ccc1O)c1csc(N2CCOCC2)n1	none
CCN1CCN(c2ncc3c(n2)CCN(Cc2ccc(C)s2)C3)CC1	D1 antagonist -32
O=C(N/N=C/c1cccnc1)c1ccc(NC(=O)c2ccccc2Cl)cc1	TRHR PAM 31.3
Cc1ccc(-c2cn3c(n2)SCC3)cc1	none
Cc1cccc(-c2noc(CN(C(C)C)S(=O)(=O)c3ccc(Br)cc3)n2)c1	D1 agonist 34
O=C(NCCN1CCCCC1)Nc1ccccc1F	none
CCOC(=O)c1ccc(Nc2ccc(C(C)=O)cc2)cc1	none (no result: D1 agonist, TRHR PAM, D1 PAM, D1 antagonist, TRHR ag)
COc1ccc(S(=O)(=O)N2CCOC23CCN(S(=O)(=O)c2cc(C)ccc2C)CC3)cc1	none
Cc1cccc(NC2=NC3(CCCCC3)N=C(N)N2)c1	none (no result: D1 agonist, TRHR PAM, D1 PAM, D1 antagonist, TRHR ag)
CCN(CC)S(=O)(=O)c1ccc(NC(=O)c2ccccc2N(C)S(C)(=O)=O)cc1	none
CCCNC(=O)c1ccccc1NC(=O)c1ccccc1SC	none
CN(C1CCS(=O)(=O)C1)S(=O)(=O)c1ccccc1 (configuration not stated)	TRHR PAM 30
COc1ccccc1CCNC(=O)C(=O)NCC1OCCN1S(=O)(=O)c1cc(F)ccc1F (configuration not stated)	none
CCCN(C(=O)COC(=O)CCOc1ccccc1)c1c(N)n(Cc2ccccc2)c(=O)[nH]c1=O	none
Cc1ccc(-c2c[n+]3c(n2-c2ccccc2)CCC3)cc1	none
CC(=O)N1CCN(C(=O)CSc2nnc(C)n2-c2ccccc2)CC1	none
CC(=O)Nc1ccc(NC(=O)CSc2ccc(-c3sc(C)nc3C)nn2)cc1	none
CCOC(=O)c1c(C)n(CCNC(C)=O)c2ccc(OC)cc12	none
C=CCSc1nnc(-c2cnn(-c3ccccc3)c2-n2cccc2)n1C	none
CCOc1ccc(NC(=O)NC(=O)N(C(C)C)S(C)(=O)=O)cc1	D1 antagonist -35
Cc1ccc(C)n1-n1cnc2sc3c(c2c1=O)CCC3	D1 antagonist -33.0
COc1ccc(N2C(N)=NC(N)=NC2(C)C)cc1	none
COCc1cc(C)nc(SCC(=O)NC2CCCCC2C)c1C#N (configuration not stated)	none
O/N=C/c1ccc2ccccc2n1	none
Cn1c(=O)oc2cc(S(=O)(=O)Nc3ccc(O)cc3)ccc21	D1 antagonist -31!
Cc1cc(C)nc(NCCC(=O)O)n1	D1 antagonist -58
Cc1ccc(CN2CCNC(=O)C2CC(=O)N(C)C2CCOCC2)cc1 (configuration not stated)	D1 antagonist -33
CCc1ccccc1NC(=O)Nc1ccc2snnc2c1	D1 agonist 33.1
CCCCn1c(N)c(N(CC)C(=O)c2c(CC)noc2C)c(=O)[nH]c1=O	none
Cc1noc(C)c1COc1ccccc1C(=O)N(C)Cc1ccc(F)cc1	none
Cc1cc(C)cc(C(=O)N(NC(=O)Nc2ccc(Cl)cc2)C(C)(C)C)c1	D1 antagonist -30.4
O=c1c(Cl)c(N/N=C/c2ccc(Cl)cc2)cnn1-c1ccccc1	none
COCCN1C(=O)/C(=C/c2ccc(N3CCCC3)cc2C)SC1=S	D1 agonist 224, TRHR ag 53
COc1ccc(-n2ccnc(NCc3cccs3)c2=O)cc1	D1 antagonist -34
O=C(COC(=O)COc1cccc(C(F)(F)F)c1)Nc1ccc(N2CCOCC2)cc1	D1 antagonist -40
COc1ccc(S(=O)(=O)N2CCOC2CNC(=O)C(=O)NCCc2ccccc2)cc1C (configuration not stated)	none
O=C(NC1CCCCCC1)C(=O)NC1CCCC1	D1 antagonist -33
COc1ccc(C(=O)Nc2nnc(CC(=O)N/N=C/c3ccc(O)cc3O)s2)cc1	D1 agonist 46, TRHR ag 52 (no result: Glioma ERSR ind)
COc1nc(N2CCOCC2)nc(C)c1[N+](=O)[O-]	none
CN(NS(=O)(=O)c1ccc(Cl)cc1)c1nc(C(F)(F)F)nc2ccccc12	none
CCOc1ccc(NC(=O)c2nc(S(=O)(=O)Cc3ccc(C)cc3)ncc2Cl)cc1	none (no result: D1 agonist, TRHR PAM, D1 PAM, D1 antagonist, TRHR ag)
C/C(CC(=O)Nc1cc(Cl)ccc1C)=N\NC(=O)C(=O)N1CCCC1	none
CC1CC(=O)Nc2ccccc2N1C(=O)CN1C(=O)C(=O)N(C)C1=O (configuration not stated)	none (no result: D1 agonist, TRHR PAM, D1 PAM, D1 antagonist, TRHR ag)
O=C(O)CC/C(=N\NC(=O)CNC(=O)/C=C/c1ccccc1)c1ccccc1	none
CCOC(=O)C(C)On1c(-c2ccc(Cl)cc2)nc2ccc([N+](=O)[O-])cc21 (configuration not stated)	D1 antagonist -40
C=C(C)Cn1c(NCCOC)nc2c1c(=O)[nH]c(=O)n2C	D1 antagonist -40
O=C(CCc1nc(-c2ccccc2F)no1)NC1CCN(Cc2ccccc2)CC1	D1 agonist 31.1, D1 antagonist -30.1
CCOC(=O)C(CCCOc1cccc(OC)c1)C(=O)OCC	D1 antagonist -34.3
O=C(NCc1ccc(F)cc1)C(c1ccncc1)N(C(=O)c1csnn1)C1CC1 (configuration not stated)	none
O=C(NC1CCN(Cc2ccc(Cl)c(Cl)c2)CC1)c1ccccc1	D1 antagonist -33
O=C(Nc1ccc([N+](=O)[O-])cc1)Nc1ccc2c(c1)OCCO2	D1 agonist 39, Glioma ERSR ind inconclusive, D1 antagonist -41
Cc1ccc(O)c(C(=O)c2cc(C#N)c(=O)n(Cc3ccccc3)c2)c1	none
Cc1c(-c2nc3ccccc3[nH]2)cnn1C	D1 antagonist -30
CC(C)CCNC(=O)NC(=O)COC(=O)/C=C/c1cnc2ccccc2n1	none
